Data published in publication PMC4336329 (PLoS ONE, 2015).
The whole screen tested about 310,000 compounds, of which about 2,200 (0.71%) showed an effect of 50% or more. Effects have a minus sign here. Only a selection was taken, and strong results are over-represented in it overall.

Target: human ether-à-go-go-related gene (hERG) potassium channel (human, UniProt Q12809)
Assay: primary screen, population patch clamp on CHO cells stably expressing hERG; higher = less effect of the substance

Chain of human ether-à-go-go-related gene (hERG) potassium channel (Q12809 whole entry, looked up): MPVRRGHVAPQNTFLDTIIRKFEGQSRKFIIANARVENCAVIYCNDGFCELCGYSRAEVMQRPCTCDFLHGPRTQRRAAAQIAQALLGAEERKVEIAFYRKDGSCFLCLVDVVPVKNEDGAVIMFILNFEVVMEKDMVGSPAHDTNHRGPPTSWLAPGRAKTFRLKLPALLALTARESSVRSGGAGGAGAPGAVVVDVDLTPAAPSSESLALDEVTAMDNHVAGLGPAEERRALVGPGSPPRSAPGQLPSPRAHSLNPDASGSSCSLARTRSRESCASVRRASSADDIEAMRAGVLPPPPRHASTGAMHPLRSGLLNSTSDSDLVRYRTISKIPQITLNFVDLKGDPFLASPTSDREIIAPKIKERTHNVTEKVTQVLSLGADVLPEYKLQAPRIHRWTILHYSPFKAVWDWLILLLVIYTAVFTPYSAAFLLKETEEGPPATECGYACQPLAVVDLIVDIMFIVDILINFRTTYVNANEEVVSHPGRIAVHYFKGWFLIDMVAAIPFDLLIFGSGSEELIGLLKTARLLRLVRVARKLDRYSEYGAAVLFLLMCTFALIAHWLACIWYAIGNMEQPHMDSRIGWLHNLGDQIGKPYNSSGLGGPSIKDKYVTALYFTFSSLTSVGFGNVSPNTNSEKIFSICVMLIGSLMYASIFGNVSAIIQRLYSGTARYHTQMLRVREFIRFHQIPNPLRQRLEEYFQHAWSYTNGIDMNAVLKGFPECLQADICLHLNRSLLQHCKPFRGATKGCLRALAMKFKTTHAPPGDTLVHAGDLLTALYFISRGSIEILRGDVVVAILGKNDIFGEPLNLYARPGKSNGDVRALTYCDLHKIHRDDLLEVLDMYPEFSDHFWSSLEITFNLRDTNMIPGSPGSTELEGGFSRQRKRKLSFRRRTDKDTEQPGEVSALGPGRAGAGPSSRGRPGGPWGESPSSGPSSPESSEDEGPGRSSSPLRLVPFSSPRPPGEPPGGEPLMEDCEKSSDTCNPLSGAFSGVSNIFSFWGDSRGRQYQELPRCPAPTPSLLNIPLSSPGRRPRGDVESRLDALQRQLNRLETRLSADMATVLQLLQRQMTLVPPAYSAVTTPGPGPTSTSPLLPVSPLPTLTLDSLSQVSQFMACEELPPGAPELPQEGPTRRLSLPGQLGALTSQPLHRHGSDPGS

Q: For CCO.CN1CC=C2C(C#N)=C(N)C(C#N)(C#N)[C@H](c3ccoc3)[C@H]2C1, which “hERG current change (%, negative = inhibition) at 1uM” value is on record?
A: 6.1%

Q: For Brc1ccc(Oc2nnnn2-c2ccccc2)cc1, which “hERG current change (%, negative = inhibition) at 1uM” value is on record?
A: 11%

Q: For COc1cc(NC(=O)CSc2ncnc3scc(-c4ccccc4)c23)c(C(=O)O)cc1OC, which “hERG current change (%, negative = inhibition) at 1uM” value is on record?
A: 11.2%

Q: For O=C(O)C(=O)O.O=[N+]([O-])c1cccc(OCCCN2CCC(Cc3ccccc3)CC2)c1, which “hERG current change (%, negative = inhibition) at 1uM” value is on record?
A: -82.9%

Q: For O=C(COC(=O)c1ccco1)NCC1CCCO1 (centres unmarked), which “hERG current change (%, negative = inhibition) at 1uM” value is on record?
A: -0.29%

Q: For COc1ccccc1NS(=O)(=O)c1cccc(C(=O)NCC(c2ccc(F)cc2)N2CCOCC2)c1 (centres unmarked), which “hERG current change (%, negative = inhibition) at 1uM” value is on record?
A: -2.64%

Q: Which “hERG current change (%, negative = inhibition) at 1uM” value does the source give for O=C(NCCNC(=O)c1ccc(Cl)cc1Cl)c1cnccn1 here?
A: 6.54%

Q: With CCCC/C(O)=C/c1nc2ccccc2[nH]c1=O as the compound, how does the “hERG current change (%, negative = inhibition) at 1uM” value read?
A: 1.79%

Q: CCN1CCN(c2ccc(NC(C)=O)cc2Cl)CC1 was tested. Which “hERG current change (%, negative = inhibition) at 1uM” value did it give?
A: 10.3%

Q: How did the “hERG current change (%, negative = inhibition) at 1uM” value turn out when O=C1CC(NS(=O)(=O)c2cccnc2)CN1c1cccc(F)c1 (centres unmarked) was run?
A: 10.3%

Q: COc1cccc(CN2CC(C(=O)N3CCCCCCC3)CCC2=O)c1 (centres unmarked) was tested. Which “hERG current change (%, negative = inhibition) at 1uM” value did it give?
A: 9.63%

Q: Which “hERG current change (%, negative = inhibition) at 1uM” value does the source give for O=C(Nc1ccc2c(c1)OCO2)C1CCN(C(=O)c2ccc(Br)cc2)CC1 here?
A: -42.3%

Q: For CCOC(=O)C(CC)Sc1ccc2nnc(CCNS(=O)(=O)c3ccccc3)n2n1 (centres unmarked), which “hERG current change (%, negative = inhibition) at 1uM” value is on record?
A: 3.33%

Q: With CC(C)(C)N(CC#CCC(O)(c1ccccc1)C1CCCC1)CCO (centres unmarked) as the compound, how does the “hERG current change (%, negative = inhibition) at 1uM” value read?
A: 15.6%

Q: Which “hERG current change (%, negative = inhibition) at 1uM” value does the source give for O=C(c1cccs1)N1CCCC(N2CCN(c3cccc(C(F)(F)F)c3)CC2)C1 (centres unmarked) here?
A: -8.83%

Q: For CNC(=O)NC(=O)CSc1nnc(C(F)(F)F)n1C, which “hERG current change (%, negative = inhibition) at 1uM” value is on record?
A: 8.32%

Q: For C/C=C(\C)C(=O)NCCN1C2=NC[C@H](C)N2C[C@@H]1Cc1ccc(OC)cc1, which “hERG current change (%, negative = inhibition) at 1uM” value is on record?
A: 7.75%

Q: Which “hERG current change (%, negative = inhibition) at 1uM” value does the source give for COc1ccc(C(=O)N2CCN(Cc3ccc4c(c3)OCO4)CC2)cc1[N+](=O)[O-] here?
A: -6.08%

Q: Which “hERG current change (%, negative = inhibition) at 1uM” value does the source give for CCC1(C)Cc2ccccc2-c2nc3n(c(=O)c21)CCS3 (centres unmarked) here?
A: 12%

Q: How did the “hERG current change (%, negative = inhibition) at 1uM” value turn out when CCOC(=O)c1cnc2c(OC)cccc2c1NCc1cccnc1 was run?
A: -68.1%

Q: With CCCCCn1c(N)c(C(=O)NCCN2CCOCC2)c2nc3ccccc3nc21 as the compound, how does the “hERG current change (%, negative = inhibition) at 1uM” value read?
A: -0.506%

Q: Which “hERG current change (%, negative = inhibition) at 1uM” value does the source give for O=C(CN1CCN(Cc2ccccc2)CC1)Nc1ccc([N+](=O)[O-])cc1C(=O)Nc1ccccc1F here?
A: -56.8%

Q: Which “hERG current change (%, negative = inhibition) at 1uM” value does the source give for O=C(O)C1CCCN1C(=O)NC1CCCCC1 (centres unmarked) here?
A: 17.1%

Q: Which “hERG current change (%, negative = inhibition) at 1uM” value does the source give for Cc1ccc2c(Cl)c(C(=O)NC3CC3)sc2c1 here?
A: 9.87%

Q: How did the “hERG current change (%, negative = inhibition) at 1uM” value turn out when CCOC(=O)c1c(NC(=O)c2ccccc2C(=O)O)sc2c1CCCC2 was run?
A: 16.3%

Q: O=C(C1CC(=O)N(c2ccccc2)C1)N1CCN(c2ccc(F)cc2)CC1 (centres unmarked) was tested. Which “hERG current change (%, negative = inhibition) at 1uM” value did it give?
A: -8.63%

Q: Cc1cccc(C)c1Nc1nnc(SCC(=O)c2ccc(Br)s2)s1 was tested. Which “hERG current change (%, negative = inhibition) at 1uM” value did it give?
A: 12.4%

Q: Which “hERG current change (%, negative = inhibition) at 1uM” value does the source give for Cc1cccc2sc(N(CCCN(C)C)C(=O)c3ccco3)nc12.Cl here?
A: -54.8%

Q: COc1ccc([C@@H]2[C@@H](C(=O)C(C)(C)C)N3N=Cc4ccccc4[C@@H]3C23C(=O)OC(C)(C)OC3=O)cc1OC was tested. Which “hERG current change (%, negative = inhibition) at 1uM” value did it give?
A: -5.04%

Q: With O=C(NCC1CCCN(Cc2cccc(C(F)(F)F)c2)C1)c1ccc(F)cc1 (centres unmarked) as the compound, how does the “hERG current change (%, negative = inhibition) at 1uM” value read?
A: -5.71%

Q: For Cl.c1ccc(COc2ccccc2CNC23CC4CC(CC(C4)C2)C3)cc1, which “hERG current change (%, negative = inhibition) at 1uM” value is on record?
A: -73.8%

Q: Which “hERG current change (%, negative = inhibition) at 1uM” value does the source give for O=C(CNC(=O)c1ccccc1O)N/N=C/c1ccccn1 here?
A: 4.2%

Q: For COCc1ccc(CN2CCCC(CCC(=O)NCc3cccc(OC)c3)C2)o1 (centres unmarked), which “hERG current change (%, negative = inhibition) at 1uM” value is on record?
A: 11%

Q: O=[N+]([O-])c1ccc(C(O)CN2CCOCC2)cc1 (centres unmarked) was tested. Which “hERG current change (%, negative = inhibition) at 1uM” value did it give?
A: 18.6%

Q: How did the “hERG current change (%, negative = inhibition) at 1uM” value turn out when O=C1CN(c2ccccc2)C(=S)N1C(=O)c1ccccc1 was run?
A: 13.5%

Q: How did the “hERG current change (%, negative = inhibition) at 1uM” value turn out when Cc1ccc(C(=O)N/C(=C\c2ccc(-c3cccc([N+](=O)[O-])c3)o2)C(=O)NCCCN(C)C)cc1 was run?
A: -27.5%

Q: Which “hERG current change (%, negative = inhibition) at 1uM” value does the source give for C/C(=N/NC(=O)CN1CCN(Cc2ccccc2)CC1)c1ccc([N+](=O)[O-])cc1 here?
A: -72.9%

Q: Which “hERG current change (%, negative = inhibition) at 1uM” value does the source give for COc1cccc(OCC(=O)N2CCC3(CC2)CC(=O)c2ccccc2O3)c1 here?
A: -5.23%

Q: CCCCNC(=O)N1CCCN(c2ccc(C#N)cn2)CC1 was tested. Which “hERG current change (%, negative = inhibition) at 1uM” value did it give?
A: -11.6%

Q: For CCOC(=O)c1c(NC(=S)Nc2ccc(F)cc2)sc2c1CCC2, which “hERG current change (%, negative = inhibition) at 1uM” value is on record?
A: -21.8%

Q: How did the “hERG current change (%, negative = inhibition) at 1uM” value turn out when O=C(Nc1ccccc1)N1CCn2c(nc3ccccc32)C1 was run?
A: -6.18%

Q: With COC(=O)c1cc(S(=O)(=O)NCC2CCN(Cc3ccc(Cl)cc3)CC2)c[nH]1 as the compound, how does the “hERG current change (%, negative = inhibition) at 1uM” value read?
A: -59.6%

Q: COc1cc2c(cc1OC)C(COc1ccccc1OC)N(C(=O)C(C)(C)C)CC2 (centres unmarked) was tested. Which “hERG current change (%, negative = inhibition) at 1uM” value did it give?
A: 5.43%

Q: Which “hERG current change (%, negative = inhibition) at 1uM” value does the source give for Cc1ccc(C(=O)Nc2nc3nc(-c4ccccc4)cc(=O)n3[nH]2)cc1 here?
A: 14.5%

Q: For CCCNS(=O)(=O)c1cc(Br)cc2c1N(C(=O)CC)CC2, which “hERG current change (%, negative = inhibition) at 1uM” value is on record?
A: 4.42%

Q: With CCCN1CCN(C(=O)c2ccc(-c3ccc([N+](=O)[O-])cc3)o2)CC1 as the compound, how does the “hERG current change (%, negative = inhibition) at 1uM” value read?
A: -70.1%

Q: N#Cc1ccc(Cn2ccnc2C(=O)Nc2ccccc2)cc1 was tested. Which “hERG current change (%, negative = inhibition) at 1uM” value did it give?
A: -86.8%
